Most compounds without a hit are left out; they make up all but 8.7% or so of the library.
G9a inh – G9a (human) methyltransferase inhibition; Q96KQ7; G9a H3K9 monomethylation, AlphaScreen, 2 h; Potency, µM (series often up to 102 µM), inactives show at the highest dose activity, negative = inhibition, most hits filed as inhibitors; 8.8% of 350,000 active; AID 504332; further: on the % scale 0 is the no-effect control and ±100 the full control effect; nearly all actives have a fitted effect of over 75% in size
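Methyltransferase reactions run at room temperature for 2 h (20 nM enzyme, 500 nM biotin-H3K9 peptide, 20 uM SAM) after a 15 min compound preincubation; product detected by AlphaScreen beads and anti-H3K9me1 antibody.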
ALOX12 inh – blocks human arachidonate 12S-lipoxygenase; 1.1% of 580,000 active; P18054; AID 1671190; Potency, µM (top dose mostly 108 µM), inactives show at the highest dose activity change, negative = inhibition, hits mostly inhibitors; purified 12hLO, xylenol orange hydroperoxide absorbance; further: on the % scale 0 is the no-effect control and ±100 the full control effect
Target sequence (P18054 whole entry, looked up): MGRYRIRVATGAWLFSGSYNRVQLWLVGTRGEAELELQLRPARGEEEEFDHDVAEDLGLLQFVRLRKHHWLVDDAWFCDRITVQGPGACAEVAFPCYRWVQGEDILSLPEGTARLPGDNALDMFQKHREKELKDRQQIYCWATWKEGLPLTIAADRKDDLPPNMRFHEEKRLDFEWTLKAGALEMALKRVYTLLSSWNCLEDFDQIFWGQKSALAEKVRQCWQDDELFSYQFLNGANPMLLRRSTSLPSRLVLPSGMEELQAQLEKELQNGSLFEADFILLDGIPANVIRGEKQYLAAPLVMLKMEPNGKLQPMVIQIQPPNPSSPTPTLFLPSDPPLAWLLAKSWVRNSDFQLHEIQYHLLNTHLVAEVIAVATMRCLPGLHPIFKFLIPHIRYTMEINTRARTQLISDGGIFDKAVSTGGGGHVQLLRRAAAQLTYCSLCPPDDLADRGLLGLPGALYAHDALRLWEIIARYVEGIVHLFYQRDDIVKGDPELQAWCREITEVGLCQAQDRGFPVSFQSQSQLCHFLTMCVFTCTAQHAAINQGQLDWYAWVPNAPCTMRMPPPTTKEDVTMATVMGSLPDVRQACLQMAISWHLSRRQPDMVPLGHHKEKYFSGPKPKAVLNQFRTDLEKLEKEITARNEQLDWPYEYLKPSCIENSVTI
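Purified human 12hLO (150 nM final) in 25 mM Hepes, 0.01% Triton X-100, pH 7.0 was preincubated 15 min at room temperature with compound. Then 40 uM arachidonic acid was added, 30 min. Hydroperoxide was read by Fe-XO absorbance ratio 573/405 nm.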
JMJD2A Tudor – blocks the human JMJD2A Tudor domain; AlphaScreen JMJD2A-Tudor / H3K4me3 peptide binding; Potency, µM (highest dose often 114 µM), for the others: at the top dose activity change, negative = inhibition, actives largely listed as inhibitors; 4.4% of 390,000 active; AID 504339; further: on the % scale 0 is the no-effect control and ±100 the full control effect; nearly all actives have a fitted effect of over 50% in size
BAZ2B block – blocks human BAZ2B; Q9UIF8; 4.4% of 360,000 active; Potency, µM (titrated, usually from 114 µM), for the others: top-dose activity change, negative = inhibition, hits mostly inhibitors; AlphaScreen BAZ2B-H3K14Ac peptide displacement; further: on the % scale 0 is the no-effect control and ±100 the full control effect; nearly all actives have a fitted effect of over 60% in size
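Complex of BAZ2B and biotin-H3K14Ac (50 nM apiece) forms over 30 min at RT, then faces library compounds up to 110 uM for another 30 min; AlphaScreen beads added, 20 min dark incubation, luminescence read.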
HP1b chromo inh – HP1-beta chromodomain-methylated histone interaction inhibition | P83916 | AlphaScreen HP1-beta / biotin-H3K9me3 peptide binding | Potency, µM (series often up to 114 µM), without a hit: at the highest dose activity change, negative = inhibition, actives largely listed as inhibitors | 0.56% of 390,000 active | AID 540317; further: nearly all actives have a fitted effect of over 70% in size
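Compound inhibition of the preformed complex between 50 nM HP1-beta and 50 nM biotinylated H3K9me3 peptide was read by AlphaScreen. Buffer was PBS pH 7.4 with 0.01% Tween-20. Incubations ran 30 min at room temperature, with 10 ug/mL donor/acceptor beads.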
Sfp PPTase inh – Sfp phosphopantetheinyl transferase inhibition; Potency, µM, for the others: largest response in the series, negative = inhibition, usual class: inhibitors; 3.5% of 310,000 active; Biochemical Sfp PPTase activity, qHTS;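 further: the enzyme is Sfp with the accession as filed and its product quenches rhodamine fluorescence; 0% = enzyme reaction without inhibitor and -100% = no enzyme wells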
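After 15 min at room temperature with compound, 15 nM Sfp received 5 uM rhodamine-CoA plus 12.5 uM BHQ-2-ybbR (50 mM Hepes pH 7.6, 10 mM MgCl2). Rate came from the fluorescence difference over 30 min, ex 525/em 598 nm.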
An asterisk follows results filed as active; u = inconclusive; x = no result shown; ! = repeats disagree; [ ] = remark or other dose. The call rests on the fitted dose curve; in most records, active means well fitted curve in the direction sought with a large enough effect; inconclusive means small, poorly fitted or top-dose-only effect, or another doubt; inactive means no such curve, though single readings can be large; an effect the other way counts as inactive or inconclusive. Potency means the concentration at half of the fitted maximal effect.

SMILES	G9a inh	ALOX12 inh	JMJD2A Tudor	BAZ2B block	HP1b chromo inh	Sfp PPTase inh
Fc1ccc(C2=CC(c3ccc(Br)o3)n3ncnc3N2)cc1 (configuration not stated)	8.9µM*	x	32µM*	-15%	-7%	-101%
COC(=O)C(C)Oc1ccc2c(=O)c(-c3ccc4c(c3)OCCO4)coc2c1 (configuration not stated)	x	8%	x	x	x	x
O=C(O)c1cc(NCc2ccc(-c3ccccc3)cc2)ccc1N1CCOCC1	x	12%	x	x	x	x
CCN1CCN(C(c2ccc(C(F)(F)F)cc2)c2ccc3cccnc3c2O)CC1 (configuration not stated)	2.5µM*	8.9µM*	50µM*	28µM*	u	-23%
COc1ccc(C(=O)CSc2nnc(CNC(=O)c3ccc(OC)cc3)n2C)cc1	u	0%[57.4 µM]	50µM*	4%	15%	-10%
COc1ccc(Nc2nc(-c3sc(NC(C)=O)nc3C)cs2)cc1	40µM*	x	x	6%	x	40µM*
Cc1noc([C@@H](C)NC(=O)Nc2ccc(Cl)cc2)c1C(=O)O	x	20µM*	x	x	x	x
COc1ccc(/C(C)=N/Nc2ccc(C(=O)O)cc2)cc1OC	u	-15%	-10%	-1%	46%	12%
C[S+](=O)([O-])N1CC2(Cc3ccccc3N(C(=O)Cc3ccc(F)cc3)C2)C1	x	19%	x	x	x	x
O=S(=O)(Cc1ccccc1)N(O)c1ccccc1	20µM*	-6%	-20%	u	23%	50µM*
O=C(CC1CCCCC1)N1CCC2(CC1)NC(=O)N(c1ccccc1)N2	x	7.1µM*	x	x	x	x
COc1cc(/C=N/NC(=O)c2ccccc2)ccc1O	25%	6%	1%	1%	28%	9%
Oc1cccc2cc3cccc(O)c3c(O)c12	u	x	u	40µM*	-8%	13%
C[N+]1(CC(=O)OCCCC2CCCCC2)CCCC1	56µM*	2%	u	-25%	u	-2%
O=c1[nH]c(=S)[nH]c2nc[nH]c12	x	x	u	x	3%[57 µM]	x
COc1ccc(-c2n[nH]c(C)c2-c2cc(OC)ccc2O)cc1	u	u	-35%	-33%	12%	40µM*
c1ccc(CNc2ncnc3ccccc23)cc1	8%[59 µM]	-11%	-4%	-10%	42%	-7%
CCOC(=O)CSC1=Nc2ccccc2C2=NC(CC(=O)NCc3ccccc3)C(=O)N12 (configuration not stated)	6%[59 µM]	10µM*	-6%	-6%	27%	-10%
COc1ccccc1OCC(=O)Nc1ccc2c(=O)c3cccc(Cl)c3oc2c1	x	-1%	x	x	x	x
Cc1ccc(Cn2ccc(NC(=O)C3=CC(c4ccc(C)cc4)=NS(=O)(=O)N3C)n2)cc1	x	-3%	x	x	x	x
Cn1cccc1/C=N/n1c(-c2ccc(Cl)cc2)n[nH]c1=S	u	u	-16%	3%	35%	3%
CCn1c(SCC(=O)NC2CCCc3ccccc32)nnc1C1CC1 (configuration not stated)	x	7%	x	x	x	x
N=C(N)S/C=C\C(=O)O	25µM*	u	x	x	x	7.9µM*
Cc1[nH]c2ccc(F)cc2c1CCN(Cc1cccnc1)C(=S)Nc1cccc(F)c1	u	-4%	u	32µM*	0%	19%
CCCC(CCC)=NNc1ccc(S(=O)(=O)Nc2ccccc2OC)cc1[N+](=O)[O-]	u	13%	14µM*	10µM*	28µM*	-2%
O=C(C1CCOCC1)N1CCCC(CCc2ccc(F)c(F)c2)C1 (configuration not stated)	x	35%	x	x	x	x
COc1ccc(CN2CCCC(C)(NC(C)=O)C2)c2ccccc12 (configuration not stated)	x	0%[176 µM]	x	x	x	x
COc1ccc(C(=O)N/C(=C/c2cccnc2)C(=O)Nc2cccc(C(C)=O)c2)cc1OC	0%[12.7 µM]	5%	56µM*	3%	1%	17%
COc1ccc(-c2c(N)nnc3c2[nH]c2ccccc23)cc1OC	-27%	u	-20%[11.4 µM]	-5%	4%	3%

Screening results deposited in PubChem BioAssay by National Center for Advancing Translational Sciences (NCATS).
